Experimental data: the supplement of paper PMC6992640
± gives the standard deviation of the averaged measurements.

Legend:
Experiment in all cases: cell viability (% of vehicle); higher = less cytotoxic
HCI01 [1] = cells of a triple-negative basal-like breast cancer xenograft; conditions: 10 µM; 72 h
HCI03 = cells of an ER-positive luminal breast cancer xenograft; conditions: 10 µM; 72 h
HCI09 = cells of a triple-negative luminal androgen receptor type breast cancer xenograft; conditions: 10 µM; 72 h
HCI11 = cells of an ER-positive luminal breast cancer xenograft; conditions: 10 µM; 72 h
HCI13 = cells of an ER-positive luminal breast cancer xenograft; conditions: 10 µM; 72 h
HCI16 = cells of a triple-negative basal-like breast cancer xenograft; conditions: 10 µM; 72 h
UCD52 [2] = cells of a triple-negative basal-like breast cancer xenograft; conditions: 10 µM; 72 h
WHIM2 [3] = cells of a triple-negative basal-like breast cancer xenograft; conditions: 10 µM; 72 h
WHIM30 [4] = cells of a triple-negative basal-like breast cancer xenograft; conditions: 10 µM; 72 h
HCI01 [5] = conditions: 1 µM; 72 h
UCD52 [6] = conditions: 1 µM; 72 h
WHIM2 [7] = conditions: 1 µM; 72 h
WHIM30 [8] = conditions: 1 µM; 72 h

| SMILES | cell viability (HCI01 [1]) | cell viability (HCI03) | cell viability (HCI09) | cell viability (HCI11) | cell viability (HCI13) | cell viability (HCI16) | cell viability (UCD52 [2]) | cell viability (WHIM2 [3]) | cell viability (WHIM30 [4]) | cell viability (HCI01 [5]) | cell viability (UCD52 [6]) | cell viability (WHIM2 [7]) | cell viability (WHIM30 [8]) |
| --- | --- | --- | --- | --- | --- | --- | --- | --- | --- | --- | --- | --- | --- |
| C=C1CC2C(CCC3(C)C(=O)CCC23)C2(C)C=CC(=O)C=C12 (stereo not drawn) [Exemestane] | 166 ± 17 | 103 | 101 ± 14 | 124 | 150 ± 6.5 | 124 | 159 ± 17 | 128 ± 28 | 151 ± 15 |  |  |  |  |
| C=CCN1CCC23c4c5ccc(O)c4OC2C(=O)CCC3(O)C1C5.Cl (stereo not drawn) [Naloxone HCl] | 124 ± 20 | 125 | 101 ± 18 | 93.5 | 130 ± 23 | 112 | 74.1 ± 13 | 86 ± 15 | 91.4 ± 2.9 |  |  |  |  |
| CC(C)CC(CN)CC(=O)O (stereo not drawn) [Pregabalin] | 97.8 ± 10 | 104 | 90.8 ± 9 | 95.6 | 138 ± 18 | 70.8 | 78.2 ± 7.7 | 81.4 ± 9.4 | 111 ± 21 |  |  |  |  |
| CC(C)OC(=O)[C@H](C)N[P@](=O)(CO[C@H](C)Cn1cnc2c(N)ncnc21)Oc1ccccc1 | 97.2 ± 1.3 | 109 | 87.9 ± 11 | 112 | 65.7 ± 8 | 183 | 103.7 ± 0.83 | 117.1 ± 0.62 | 144 ± 8.2 |  |  |  |  |
| O=P1(N(CCCl)CCCl)NCCCO1 (stereo not drawn) [Cyclophosphamide] | 107 ± 4.7 | 98 | 104.9 ± 0.44 | 88.5 | 112 ± 5.9 | 80.3 | 99.09 ± 0.21 | 79.86 ± 0.25 | 115 ± 14 |  |  |  |  |
| Br.COC(=O)C1=CCCN(C)C1 [Arecoline hydrobromide] | 94 ± 16 | 135 | 106 ± 21 | 88.9 | 103 ± 9.4 | 121 | 121 ± 21 | 116 ± 1.5 | 114 ± 16 |  |  |  |  |
| CCCCCCCCCCCCCCCC[n+]1ccccc1.[Cl-] [Cetylpyridinium Chloride] | 32.9 ± 12 | 44.4 | 16.9 ± 3.2 | 53.1 | 25 ± 4.5 | 42.1 | 24.2 ± 1.9 | 36.7 ± 13 | 28.1 ± 0.9 | 92.7 | 67.6 | 63.4 | 52.8 |
| O=c1cccc2n1C[C@@H]1CNC[C@H]2C1 [Cytisine] | 93.3 ± 12 | 112 | 97.8 ± 15 | 95 | 106 ± 14 | 128 | 90.9 ± 4.7 | 87.9 ± 19 | 81.4 ± 3.6 |  |  |  |  |
| CC(C)c1c(CN(C)C(C)Cc2ccccc2)n(C)n(-c2ccccc2)c1=O (stereo not drawn) [Famprofazone] | 121 ± 24 | 129 | 79.2 ± 5.1 | 111 | 85.3 ± 14 | 121 | 87.7 ± 11 | 97.6 ± 16 | 124 ± 8.3 |  |  |  |  |
| Cn1c(COP(=O)(NCCBr)NCCBr)cnc1[N+](=O)[O-] | 99.5 ± 14 | 100 | 123 ± 33 | 120 | 153.9 ± 0.46 | 44.9 | 81.4 ± 2.1 | 44.6 ± 2.6 | 107 ± 2.5 |  |  |  |  |
| C[C@@H]1CC[C@H]2[C@@H](C)C(=O)O[C@@H]3OC4(C)CC[C@@H]1[C@]32OO4 [Artemisinine] | 125 ± 38 | 139 | 91.1 ± 1.5 | 102 | 95.7 ± 11 | 153 | 97.45 ± 0.15 | 93.9 ± 15 | 96.3 ± 17 |  |  |  |  |
| CCC[C@H](C)[C@@]1(CC)C(=O)N=C([O-])NC1=O.[Na+] [Pentobarbital sodium salt] | 86.4 ± 3 | 105 | 81.9 ± 8.1 | 85.2 | 96.3 ± 17 | 87 | 86.6 ± 2.1 | 96.2 ± 21 | 99.4 ± 11 |  |  |  |  |
| CC(C)N(CCNC(=O)CN1CCCC1=O)C(C)C [Pramiracetam] | 85.1 ± 58 | 155 | 101 ± 9.4 | 110 | 120 ± 2.3 | 129 | 108 ± 2.9 | 119 ± 11 |  |  |  |  |  |
| CCCCCCCCCCCC[N+](C)(C)CCOc1ccccc1.[Br-] [Domiphen Bromide] | 34.9 ± 13 | 48.7 | 24.1 ± 1.5 | 50.1 | 41.3 ± 10 | 46.4 | 27.6 ± 1.8 | 44 ± 14 | 28.4 ± 4.7 | 88.5 | 80.4 | 81.7 | 57.1 |
| Cc1cccc(Cc2cnc[nH]2)c1C.Cl [Detomidine HCl] | 118 ± 4 | 114 | 96.9 ± 30 | 97.2 | 79.4 ± 6.8 | 92 | 84.9 ± 4.3 | 85.5 ± 32 | 135 ± 3 |  |  |  |  |
| C[C@]12CC[C@H]3[C@@H](CC[C@@]45O[C@@H]4C(O)=C(C#N)C[C@]35C)[C@@H]1CC[C@@H]2O [Trilostane] | 131 ± 24 | 119 | 90.1 ± 5.6 | 114 | 73.7 ± 19 | 103 | 115 ± 8.4 | 115 ± 15 | 100 ± 15 |  |  |  |  |
| Cl.NCC1(CC(=O)O)CCCCC1 [Gabapentin HCl] | 142 ± 42 | 121 | 94.2 ± 3.2 | 90.2 | 109 ± 14 | 120 | 80.45 ± 0.75 | 85.7 ± 7.6 | 115.5 ± 0.43 |  |  |  |  |
| COc1ccc(C(=O)N2CCCC2=O)cc1 [Aniracetam] | 102 ± 2 | 107 | 147 ± 79 | 104 | 139 ± 1.5 | 95.4 | 96 ± 7.3 | 94.8 ± 14 | 86.1 ± 6.5 |  |  |  |  |
| CN(C)C1C(=O)C(C(N)=O)=C(O)C2(O)C(=O)C3=C(O)c4c(O)cccc4C(C)(O)C3C(O)C12.O.O (stereo not drawn) [Oxytetracycline Dihydrate] | 81.3 ± 15 | 129 | 111 ± 22 | 83.1 | 123.2 ± 0.95 | 116 | 95.3 ± 1.7 | 72.2 ± 15 | 123.8 ± 0.32 |  |  |  |  |
